Experiment [1] can be described thus: inhibitors of TNFa-induced NFkB p65 translocation, primary screen, imaging, HUVEC, MLSMR starter and 10KST1 sets (AID 438;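 active means inhibition above 20% together with a positive visual image hit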;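 further: compound added about 3h40 before a 20 min TNFalpha stimulation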;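 on inhibition: signal is the nuclear over cytoplasmic p65 intensity ratio per well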). Particulars: HUVEC TNFa-induced p65 nuclear translocation; cell count: measured here: nuclei count (cytotoxicity indicator), at 2.08 µM; inhibition: at 2 µM, stronger effect = higher value, 0% TNFa-plus-vehicle, 100% no-TNFa wells.
Experiment [2] is described as follows: reduction of polyQ htt aggregates in cells – imaging, exon1htt(103Q)mCFP cells, high-content imaging, primary screen (AID 483;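 active means visual image review flags a hit and inhibition of aggregation exceeds 20%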;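 further: compound exposure lasted 3 days before fixation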;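 on nuclei count: percent of the per-plate median nuclei count of sample wells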). The note with it: exon1htt(103Q)mCFP cell line, aggregate imaging, at 2 µM; inhibition of aggregation: stronger effect = higher value; nuclei count: measured here: cell count, toxicity.
Experiment [3] can be described thus: endothelial E-selectin expression blockers – imaging, HUVEC, immunofluorescence, MLSMR starter and 10KST1 sets, primary screen (AID 487).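 On inhibition: signal is fraction of cell area covered by stained E-selectin grains.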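 On nuclei count: 100% = median nuclei count of all wells on the same plate.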 Particulars: HUVEC TNFalpha-induced E-selectin immunofluorescence imaging, at 2 µM; inhibition: stronger effect = higher value; nuclei count: measured here: cell number, toxicity.
The target of experiment [4] is Voltage-gated potassium channel subunit beta-2 (Rattus norvegicus) (UniProt P62483). Kind of experiment: inhibitors of rat Kvbeta2 reductase activity – biochemical, NADPH fluorescence, primary screen (AID 622;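 active means fluorescence slope higher than the sample average by over 3 SD, cut at about -0.22 in these data, passing the limit was not always enough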;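 further: slope of raw intensity against log time taken from 70 to 1610 s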). Particulars: recombinant KvBeta, 4-cyanobenzaldehyde reduction, at 10 µM, stronger effect = higher value.
Voltage-gated potassium channel subunit beta-2 (Rattus norvegicus), sequence (P62483 whole entry, looked up): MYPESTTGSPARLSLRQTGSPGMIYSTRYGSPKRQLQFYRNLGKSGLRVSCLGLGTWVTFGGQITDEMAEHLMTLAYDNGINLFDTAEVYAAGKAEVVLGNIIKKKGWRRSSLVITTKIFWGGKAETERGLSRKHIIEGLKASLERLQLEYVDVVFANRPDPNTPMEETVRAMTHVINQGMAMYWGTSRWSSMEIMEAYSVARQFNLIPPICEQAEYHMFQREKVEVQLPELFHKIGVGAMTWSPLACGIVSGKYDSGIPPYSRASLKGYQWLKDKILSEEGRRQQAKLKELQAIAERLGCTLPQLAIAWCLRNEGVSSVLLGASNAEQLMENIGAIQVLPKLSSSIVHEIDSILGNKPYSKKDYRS
Experiment [5] shares this target. In words: enhancers of rat Kvbeta2 NADPH turnover – biochemical, NADPH fluorescence, primary screen (AID 623;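 active means NADPH fluorescence slope more negative than the mean of all samples by about 3 SD, 99.7% confidence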;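 further: fluorescence intensity change per second fitted from 20 to 320 s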). Particulars: Recombinant KvBeta, NADPH fluorescence decrease slope, 10 min; at 10 µM; stronger effect = lower value.
Experiment [6] has as its target Alpha-2C adrenergic receptor (Homo sapiens) (UniProt P18825). Kind of experiment: compounds altering alpha2C-coupled GIRK flux – cell-based, HEK293 alpha2C/GIRK1/2, thallium flux, primary screen (AID 624;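 active means fluorescence slope after compound addition differing from the mean of all screened samples at 99.7% confidence, in either direction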;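 further: slope of fluorescence ratio to pre-addition baseline per second over 15 to 24 s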). Particulars: thallium flux BTC fluorescence, at 10 µM, actives lie on both sides.
The nature of experiment [7]: blockers of RIG-like receptor reporter activation – cell-based, Sendai virus stimulus, luciferase, 10K MLSCN set, TLR/RLR signaling modifier project, primary screen (AID 602276;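 active means inhibition at or above 50% at 10 µM; inactive means inhibition below 50%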;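 further: firefly luciferase from ISG56 promoter only with Renilla not read in this screen; 0% = Sendai virus plus DMSO and 100% = medium plus DMSO without virus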). Particulars: HEK293 RL24 IRF3 luciferase reporter, at 10 µM, stronger effect = higher value.
Experiment [8] can be described thus: TLR3 IRF3 reporter activation blockers – cell-based, poly I:C stimulus, luciferase, 10K MLSCN set, primary screen (AID 602277;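 active means inhibition of the reporter signal at or above 50%; inactive means inhibition below 50%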). The note with it: HEK293-TLR3 RL24 IRF3 luciferase reporter, at 10 µM, stronger effect = higher value. For orientation: Reporter assays use an easily measured gene product as a stand-in for the process of interest.

Activity calls are given as the source filed them.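 How the source made its calls, unless noted: active means visually confirmed hit in the image check and inhibition above 20%; inconclusive means visually confirmed hit but inhibition not above 20%; inactive means no visual hit in the image check.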

Alpha-2C adrenergic receptor (Homo sapiens), sequence (P18825 whole entry, looked up): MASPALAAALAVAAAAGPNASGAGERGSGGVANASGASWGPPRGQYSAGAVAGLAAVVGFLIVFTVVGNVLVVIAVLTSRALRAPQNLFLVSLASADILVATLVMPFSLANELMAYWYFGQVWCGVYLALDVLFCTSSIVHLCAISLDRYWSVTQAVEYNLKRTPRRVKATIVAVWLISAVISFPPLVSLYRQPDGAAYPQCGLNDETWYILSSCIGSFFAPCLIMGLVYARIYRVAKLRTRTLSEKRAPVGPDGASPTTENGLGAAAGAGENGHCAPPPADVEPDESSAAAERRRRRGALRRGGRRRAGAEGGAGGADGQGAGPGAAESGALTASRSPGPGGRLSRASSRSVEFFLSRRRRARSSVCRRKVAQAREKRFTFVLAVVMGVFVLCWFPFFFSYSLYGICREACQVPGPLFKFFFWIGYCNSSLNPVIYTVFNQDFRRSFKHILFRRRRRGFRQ

Consider `Nc1nnnn1/N=C/c1ccccc1OCc1ccccc1`, for which the cell count in experiment [1] was 474. For the same molecule, the inhibition in experiment [1] is 4.5% (inactive); in experiment [3] it was -283% (inactive); in experiment [7] it was 7.71% (inactive); in experiment [8] it was 0.143% (inactive). In experiment [2], the inhibition of aggregation is -2.8% (inactive). For the same molecule, the results for the nuclei count in experiment [2] and in experiment [3] were 101% and 138%, respectively. Further, in experiment [4], the fluorescence slope is -0.496 (inactive). For the same molecule, the NADPH fluorescence slope in experiment [5] is -4.4e-05 (inactive). Also, the slope in experiment [6] was 0.00612 (inactive).

In the case of `CCSCCNC(=O)c1cc(-n2cnnc2)ccc1Cl`, the cell count in experiment [1] stood at 685. Moreover, the inhibition in experiment [1] is 1.3% (inactive); in experiment [3] it was 24.9% (inactive); in experiment [7], 16.3% (inactive); in experiment [8] it was 20.3% (inactive). In experiment [2], the inhibition of aggregation was -2.3% (inactive). The nuclei count in experiment [2] turned out to be 97.1%; in experiment [3] it was 89.9%. Further, the fluorescence slope in experiment [4] is -0.633 (inactive). The NADPH fluorescence slope in experiment [5] was -9.8e-06 (inactive). Further, the slope in experiment [6] was 0.0037 (inactive).

As to `Cc1cnc(NC(=O)CSc2nnc(COc3c(C)cccc3C)o2)s1`, the cell count in experiment [1] worked out at 628. For the same molecule, the inhibition in experiment [1] was 10.9% (inactive); in experiment [3], -22.4% (inactive); in experiment [7], 12.1% (inactive); in experiment [8] it was 39% (inactive). For the same molecule, in experiment [2], the inhibition of aggregation was -2.5% (inactive). Besides, the nuclei count in experiment [2] was 103%; in experiment [3], 121%. In addition, the fluorescence slope in experiment [4] was -0.537 (inactive). Also, the NADPH fluorescence slope in experiment [5] was -4.4e-05 (inactive). For the same molecule, in experiment [6], the slope is 0.00686 (inactive).

`Cn1c(C(=O)NCCCN2CCCCCC2)cc2c(=O)n(C)c3ccccc3c21`: the cell count in experiment [1] was determined as 653. Also, the inhibition in experiment [1] is 5.5% (inactive); in experiment [3] it was -33.1% (inactive); in experiment [7] it was 72.2% (active); in experiment [8], 79% (active). Also, the inhibition of aggregation in experiment [2] is -31.5% (inactive). Besides, the nuclei count in experiment [2] turned out to be 76.6%; in experiment [3] it was 101%. In addition, in experiment [4], the fluorescence slope is -0.639 (inactive). The NADPH fluorescence slope in experiment [5] was -4.1e-06 (inactive). Moreover, the slope in experiment [6] was 0.00675 (inactive).

In the case of `c1cc2c(cc1Cn1cnnn1)OCO2`, in experiment [1], the cell count stood at 599. Also, the inhibition in experiment [1] was 2.1% (inactive); in experiment [3], 26.6% (inactive); in experiment [7], 13.3% (inactive); in experiment [8], 22.4% (inactive). For the same molecule, in experiment [2], the inhibition of aggregation was -6.5% (inactive). Also, the nuclei count in experiment [2] was found to be 107%; in experiment [3], 87.2%. Moreover, the fluorescence slope in experiment [4] is -0.492 (inactive). Besides, the NADPH fluorescence slope in experiment [5] is -6.9e-05 (inactive). In addition, in experiment [6], the slope is 0.00714 (inactive).

For `Cc1ccnc(SCCn2c(N3CCCCC3)nc3c2c(=O)n(C)c(=O)n3C)n1`, the cell count in experiment [1] was 249. Also, the inhibition in experiment [1] is 4.4% (inactive); in experiment [3], -49.1% (inactive); in experiment [7] it was 10.1% (inactive); in experiment [8], 36.5% (inactive). In addition, the inhibition of aggregation in experiment [2] is -9.4% (inactive). Also, the nuclei count was found to be 93.5% in experiment [2] and 107% in experiment [3]. Further, the fluorescence slope in experiment [4] is -0.319 (inactive). The NADPH fluorescence slope in experiment [5] is 1.8e-05 (inactive). Besides, the slope in experiment [6] is 0.00339 (inactive).

Take `Cc1nn(-c2ccc(F)cc2)c2sc(C(=O)N3CCCCCC3)cc12`: in experiment [1], the cell count is 465. The inhibition in experiment [1] is 2% (inactive); in experiment [3] it was -38.9% (inactive); in experiment [7] it was -4.92% (inactive); in experiment [8], -14.2% (inactive). For the same molecule, the inhibition of aggregation in experiment [2] is 1.2% (inactive). Further, the nuclei count in experiment [2] was determined as 83.1%; in experiment [3] it was 113%. Moreover, in experiment [4], the fluorescence slope was -0.199 (inactive). In addition, the NADPH fluorescence slope in experiment [5] was -3.1e-05 (inactive). For the same molecule, the slope in experiment [6] was 0.00645 (inactive).

In the case of `CN1CCN(C(=O)c2ccc3c(=O)n(CCc4ccccc4)c(=S)[nH]c3c2)CC1`, the cell count in experiment [1] turned out to be 551. Moreover, the inhibition in experiment [1] is -13.1% (inactive); in experiment [3], -44.1% (inactive); in experiment [7] it was 4.3% (inactive); in experiment [8], 23.3% (inactive). Further, the inhibition of aggregation in experiment [2] was -0.8% (inactive). Besides, the nuclei count in experiment [2] is 77%; in experiment [3] it was 98.9%. Further, the fluorescence slope in experiment [4] was -0.459 (inactive). In addition, in experiment [5], the NADPH fluorescence slope was 5.7e-06 (inactive). Also, in experiment [6], the slope is 0.00697 (inactive).

Regarding `CC(=O)N1CCN(S(=O)(=O)c2cccc(C(=O)Nc3ccc4c(c3)CCC4)c2)CC1`, in experiment [1], the cell count worked out at 442. Besides, the inhibition was 10.5% (inactive) in experiment [1], -54.2% (inactive) in experiment [3], 9.87% (inactive) in experiment [7] and 1.5% (inactive) in experiment [8]. Besides, in experiment [2], the inhibition of aggregation is -6.6% (inactive). Moreover, the nuclei count was determined as 118% in experiment [2] and 111% in experiment [3]. Also, in experiment [4], the fluorescence slope is -0.385 (inactive). Besides, the NADPH fluorescence slope in experiment [5] was -4e-05 (inactive). Further, in experiment [6], the slope is 0.00306 (inactive).

In general, inhibition refers to the drop in the measured response relative to a control, in per cent.

The values above are taken from PubChem BioAssay.
